Among the test systems are SK-MEL-2 melanoma; EKVX NSCLC; SN12C renal; UO-31 renal; TK-10 renal; ACHN renal; CAKI-1 renal; A498 renal; CCRF-CEM leukemia; MOLT-4 leukemia.
Holding throughout (assay): NCI-60 one-dose screen, 48 h (100 = growth as untreated, 0 = no growth, -100 = all killed)
Common to all, as to details: 10 µM unless noted

About 83,000 compounds went through this panel and 20% of them were active in at least one assay; those are over-represented in the sample as a whole.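 48-hour exposure, single concentration, 96-well plates; percent growth endpoint where 0 means no net growth. Active: below 10.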 Values without a mark were called inactive. Activity calls are given as the source filed them.

On to `COc1ccc(CCN2CC=Cn3c2nc2ccccc2c3=O)cc1`, for which the growth in the assay on SK-MEL-2 melanoma was 46.5%; in the assay with EKVX NSCLC, 64.9%; in the assay with SN12C renal it was 32.6%; with UO-31 renal it was 35.2%; in the assay with TK-10 renal, 77.6%; with ACHN renal, 26.7%. In addition, the growth was 26.9% in the assay on CAKI-1 renal, -7.45% (active) in the assay on A498 renal, 18.7% with CCRF-CEM leukemia and 19% in the assay with MOLT-4 leukemia.
On to `O=C1C2CC=CCC2C(=O)N1CNc1ccc(Cl)cc1` (stereo not given), for which the growth is 94.2% in the assay with SK-MEL-2 melanoma; 88.6% in the assay on EKVX NSCLC; 90.8% in the assay on SN12C renal; 47% in the assay on UO-31 renal; 107% in the assay on TK-10 renal; 88.8% with ACHN renal. Besides, the growth with CAKI-1 renal is 90.2%; in the assay on A498 renal, 96.5%; in the assay on CCRF-CEM leukemia it was 120%; with MOLT-4 leukemia, 101%.
In the case of `CCOC(=O)c1c2c(n3ccc(NC(=O)CCN4CCCCC4)cc13)C(=O)c1ncccc1C2=O`, the growth is 52.1% with SK-MEL-2 melanoma; 67.9% with EKVX NSCLC; 30.2% in the assay with SN12C renal; 10.3% in the assay with UO-31 renal; 54% in the assay on TK-10 renal; -52.5% (active) in the assay on ACHN renal. Further, the growth with CAKI-1 renal was 16.9%; with A498 renal it was 58.5%; in the assay on CCRF-CEM leukemia it was -22.9% (active); in the assay with MOLT-4 leukemia, -25.9% (active).
Turning to `CCCCCCCCCCCCCCCCCCNC(=O)[C@H]1CSC(c2ccc(OC)c(F)c2)N1` (stereo not given in full), the growth was -54.1% (active) with SK-MEL-2 melanoma; 17.5% in the assay with EKVX NSCLC; -80.7% (active) in the assay with SN12C renal; 66.6% in the assay with UO-31 renal; 59.5% in the assay on TK-10 renal; 87.8% in the assay on ACHN renal. Further, the growth with CAKI-1 renal is 52.9%; in the assay on A498 renal it was 64.9%; with CCRF-CEM leukemia it was -14.4% (active); in the assay with MOLT-4 leukemia, 10% (active).
For the molecule `CN1CCOCCOCCOc2ccccc2NC(=O)c2nc(cnc2N)-c2ccc(cc2)S1(=O)=O`, the growth in the assay on SK-MEL-2 melanoma was 49.8%; in the assay on EKVX NSCLC, 80.4%; with SN12C renal, 64.7%; in the assay with UO-31 renal it was 42.1%; in the assay on TK-10 renal it was 43.7%; in the assay with ACHN renal it was 8.87% (active). The growth in the assay on CAKI-1 renal is 53.7%; in the assay on A498 renal, 29.3%; in the assay with CCRF-CEM leukemia, 2.07% (active); in the assay with MOLT-4 leukemia it was 0.82% (active).
Consider `CSc1nc(NCCO)c(C#N)c(-c2cccc(N)c2)n1`, for which the growth is 108% in the assay on SK-MEL-2 melanoma; 81.4% with EKVX NSCLC; 94.7% with SN12C renal; 74.6% in the assay on UO-31 renal; 145% in the assay with TK-10 renal; 92.3% in the assay with ACHN renal. Also, the growth in the assay on CAKI-1 renal is 80.3%; in the assay with A498 renal, 83.7%; with CCRF-CEM leukemia, 94.9%; in the assay with MOLT-4 leukemia it was 95.6%.
Regarding `Nc1c(C(=O)Nc2cccc3c2OCCO3)sc2nc3c(cc12)C(=O)CCC3`, the growth with SK-MEL-2 melanoma is 64.9%; in the assay with EKVX NSCLC, 24.7%; in the assay on SN12C renal, 41.3%; in the assay on UO-31 renal it was 53%; with TK-10 renal, 73.3%; with ACHN renal it was 55.4%. For the same molecule, the growth in the assay with CAKI-1 renal was 47.6%; in the assay with A498 renal, -1.97% (active); in the assay with CCRF-CEM leukemia, 16.5%; with MOLT-4 leukemia it was 57.6%.
As to `C=C1C(=O)O[C@H]2[C@H]1CC/C(Cn1cc(Cc3c[nH]c4ccccc34)nn1)=C\CC[C@@]1(C)O[C@@H]21`, the growth with SK-MEL-2 melanoma is 51.2%; in the assay with EKVX NSCLC, 53.6%; with SN12C renal, 39.4%; in the assay with UO-31 renal, -71.1% (active); with TK-10 renal, 14.7%; in the assay with ACHN renal, -36.1% (active). The growth in the assay on CAKI-1 renal was 31.7%; in the assay with A498 renal it was 64.3%; in the assay on CCRF-CEM leukemia, -17.1% (active); with MOLT-4 leukemia, -1.1% (active).
Regarding `COc1ccc(/C=C/C(=O)c2ccc(NC(=O)c3cc4cc5ccccc5nc4s3)cc2)cc1OC`, the growth in the assay on SK-MEL-2 melanoma was 103%; in the assay on EKVX NSCLC, 94.6%; in the assay on SN12C renal, 98.1%; in the assay with UO-31 renal, 88.5%; in the assay on TK-10 renal, 126%; in the assay with ACHN renal it was 102%. The growth in the assay on CAKI-1 renal is 98%; with A498 renal, 83.1%; with CCRF-CEM leukemia, 104%; with MOLT-4 leukemia, 114%.
Consider `CC(=O)C1=C(O)C=C2Oc3c(C(=O)/C=C/c4cc(Cl)cc(Cl)c4)c(O)c(C)c(O)c3[C@]2(C)C1=O`, for which the growth in the assay on SK-MEL-2 melanoma was -62.8% (active); in the assay on EKVX NSCLC it was -15.6% (active); in the assay on SN12C renal, -31.8% (active); with UO-31 renal it was -15.1% (active); in the assay with TK-10 renal, -17.4% (active); with ACHN renal, -12.4% (active). In addition, the growth was 2.74% (active) in the assay on CAKI-1 renal, -57.7% (active) in the assay on A498 renal, -22% (active) with CCRF-CEM leukemia and -25.3% (active) in the assay with MOLT-4 leukemia.
Regarding `CNc1cc2nc3cc(NC)c(C)cc3cc2cc1C`, the growth in the assay on SK-MEL-2 melanoma is 48.5%; with EKVX NSCLC, -0.852% (active); in the assay with SN12C renal, 14.2%; in the assay on UO-31 renal it was 34.5%; with TK-10 renal, 24.5%; in the assay with ACHN renal, 20.6%. Also, the growth was 7.63% (active) in the assay with CAKI-1 renal, 16.5% in the assay on A498 renal, 40.9% in the assay on CCRF-CEM leukemia and 1.13% (active) with MOLT-4 leukemia.
Regarding `Cc1[nH]n(-c2ccccc2)c2nc3nncc3c(-c3ccc(Cl)cc3)c12`, the growth in the assay on SK-MEL-2 melanoma is 123%; in the assay on EKVX NSCLC, 97%; in the assay with SN12C renal it was 93.1%; with UO-31 renal it was 96.6%; in the assay with TK-10 renal, 112%; in the assay on ACHN renal, 104%. In addition, the growth with CAKI-1 renal is 90.3%; in the assay on A498 renal it was 102%; with CCRF-CEM leukemia, 89.7%; in the assay on MOLT-4 leukemia it was 101%.
Regarding `Cc1nc2sc(C(=O)Nc3cccc4c3OCCO4)c(N)c2cc1C(C)O` (stereo not given), the growth in the assay with SK-MEL-2 melanoma is 17.1%; with EKVX NSCLC it was 35.1%; in the assay on SN12C renal it was 40.4%; in the assay on UO-31 renal, 44.3%; in the assay with TK-10 renal, 55.7%; with ACHN renal, 44.8%. Moreover, the growth was 40.9% in the assay on CAKI-1 renal, -4.54% (active) in the assay on A498 renal, 19.3% in the assay with CCRF-CEM leukemia and 28.2% with MOLT-4 leukemia.
Regarding `Cc1cc2cc3cc(C)c(N(C)C)cc3nc2cc1N(C)C`, the growth in the assay with SK-MEL-2 melanoma was -31.8% (active); in the assay with EKVX NSCLC it was 34.6%; with SN12C renal, 15.3%; with UO-31 renal, 59.1%; with TK-10 renal, -14.6% (active); in the assay with ACHN renal, 39.1%. The growth in the assay on CAKI-1 renal is 43.7%; in the assay with A498 renal, 52.8%; in the assay on CCRF-CEM leukemia, 17.3%; with MOLT-4 leukemia it was 29.1%.

Values taken from PubChem BioAssay (NCI).
